{"source": "PubChem BioAssay AID2284345", "about": "(EPA ToxCast)", "note": "Inconclusive results are not listed. Active and inactive are the calls of the source. Rule for the calls: active = hit-call score of the fitted dose curve at least 0.9, where 1 is the maximum; inconclusive = response in the unintended direction; inactive = score below 0.9."}
{"system": "zebrafish Glucocorticoid Receptor (GR), gene 553740", "test": "ATG_zfGR_EcoTox2: Attagene TRANS-FACTORIAL EcoTox-2 HepG2 Assay for zebrafish Glucocorticoid Receptor (GR)", "procedure": "ATG_EcoTox2 is a cell-based, multiplexed assay created by modifying the existing Attagene TRANS-FACTORIAL system to include a panel of nuclear receptors from some or all the following species: human (Homo sapiens), african clawed frog (Xenopus laevis), rainbow trout (Oncorhynchus mykiss), japanese medaka (Oryzias latipes), and zebrafish (Danio rerio). The ECOTOX2-FACTORIAL format uses HepG2, a human liver cell line, with measurements taken at 24 hours after chemical dosing in a 24-well plate. ATG_zfGR_EcoTox2 is one of 29 assay components calculated in the ATG_EcoTox2 assay. It is designed to make measurements of mRNA induction, a form of inducible reporter, as detected with fluorescence intensity signals by Reverse transcription polymerase chain reaction (RT-PCR) and Capillary electrophoresis technology.The assay endpoint ATG_zfGR_EcoTox2 was analyzed in the positive analysis fitting direction relative to DMSO as the negative control and baseline of activity. Using a type of inducible reporter, measures of mRNA for gain-of-signal activity can be used to understand the reporter gene at the transcription factor-level as they relate to the gene for glucocorticoid receptor. Furthermore, this assay endpoint can be referred to as a primary readout, because this assay has produced multiple assay endpoints where this one serves a reporter gene function. To generalize the intended target to other relatable targets, this assay endpoint is annotated to the nuclear receptor intended target family, where the subfamily is steroidal.\nHuman liver HepG2 cells are transiently transfected with multiple reporter transcription units (MRTUs) in 6-well plates using FuGene 6 reagent (Roche; 3 ml FuGene/1 mg DNA). The MRTU constructs are regulated by a cis-regulating element (promoter). Each RTU expresses a GAL4-UAS that regulates the transcription of a nearby target reporter gene sequence. A major difference between the CIS and TRANS system is that in CIS activities of endogenous TFs are measured, whereas the TRANS assay evaluates changes in activities of exogenous, chimeric NR-Gal4 proteins. […] At the end of 24 hour incubation, total RNA was isolated using TriZol reagent (Invitrogen). The isolated RNA is then reverse-transcribed using oligo(dT) primer and Mo-MLV reverse transcriptase (Invitrogen) with DNAse I (Ambion) treatment for 30 min. The one-tenth of the produced cDNA was amplified by PCR using Taq DNA polymerase (Invitrogen) and two reporter sequence-specific primers. The PCR products were fluorescently labeled by primer extension with 6-arboxyfluorescein (6-FAM) 5'-labeled reporter sequence-specific primer (2 min at 95 C, 20 s at 68 C and 10 min at 72 C) and these products were digested with 5U of HpaI (New England Biolabs) for 2h at 37 C. The fragments were purified using Qiaquick PCR columns (Qiagen), analyzed on an ABI 3130xL genetic analyzer (Applied Biosystems) with peak positions identified by using a set of X-rhodamine (ROX)-labeled MapMarker1000 molecular weight standards (BioVentures). The raw capillary electrophoresis data was processed using Attagraph software (Attagene)."}
{"smiles": "CC(C)OC(=O)C(C)(C)Oc1ccc(C(=O)c2ccc(Cl)cc2)cc1", "outcome": "inactive"}
{"smiles": "Cc1ccc(C)c(OCCCC(C)(C)C(=O)O)c1", "outcome": "inactive"}
{"smiles": "C[C@@H]1C[C@H]2[C@@H]3CCC4=CC(=O)C=C[C@]4(C)[C@@]3(F)[C@@H](O)C[C@]2(C)[C@@]1(O)C(=O)COP(=O)(O)O", "AC50": "4.57 nM (active)"}
{"smiles": "Cc1c(C)c2c(c(C)c1O)CCC(C)(COc1ccc(CC3SC(=O)NC3=O)cc1)O2", "note": "(configuration not stated)", "outcome": "inactive"}
{"smiles": "CN(CCOc1ccc(CC2SC(=O)NC2=O)cc1)c1ccccn1", "note": "(configuration not stated)", "outcome": "inactive"}
{"smiles": "C[C@]12C=CC(=O)C=C1CC[C@@H]1[C@@H]2C(=O)C[C@@]2(C)[C@H]1CC[C@]2(O)C(=O)CO", "outcome": "inactive"}
{"smiles": "CC(C)(Oc1ccc(Cl)cc1)C(=O)O", "outcome": "inactive"}
